# According to PubChem BioAssay AID1159580 (chemical genetic matrix, 2015):
# Several values for one entry are separate records, joined by “and”; a condition that tells them apart may be missing. Equal entries are not always repeated. Screen size: about 5,500 compounds; about 2,000 (36%) were called active. Inconclusive results (about 18%) are left out. Cut-off read from the data, not from the text of the source: active = normalized growth mostly below about 0.91 (no sharp cut-off); inconclusive = no clear call, values can overlap the other calls; inactive = mostly above about 0.92. Some of the results follow.
# Assay: chemical genetic growth profiling, strain panel (AID 1159580);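 note: tested at 20 µM; growth read once vehicle control cultures reached saturation at 30 °C; 1 = growth at the plate median or of vehicle wells; lower values mean less growth of the strain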
# Details: S. cerevisiae deletion strains, growth OD
smiles,measurement,setting,value
CC(C)c1ccc2c(c1O)CC[C@H]1C3=C(CC[C@]21C)C(=O)OC3,normalized growth,"locus YAL013W, strain DEP1, stronger effect = lower value",0.847 (active)
same,normalized growth,"locus YAL021C, strain ccr4, stronger effect = lower value",0.999 (inactive)
same,normalized growth,"locus YAL026C, strain drs2, stronger effect = lower value",0.946 (inactive)
same,normalized growth,"locus YAL030W, strain snc1, stronger effect = lower value",0.969 (inactive)
same,normalized growth,"locus YBL061C, strain skt5, stronger effect = lower value",0.962 (inactive)
same,normalized growth,"locus YBR009C, strain hhf1, stronger effect = lower value",0.96 (inactive)
same,normalized growth,"locus YBR021W, strain FUR4, stronger effect = lower value",0.903 (inactive)
same,normalized growth,"locus YBR023C, strain chs3, stronger effect = lower value",0.957 (inactive)
same,normalized growth,"locus YBR171W, strain sec66, stronger effect = lower value",0.935 (inactive)
same,normalized growth,"locus YBR229C, strain ROT2, stronger effect = lower value",0.97 (inactive)
same,normalized growth,"locus YBR231C, strain swc5, stronger effect = lower value",0.957 (inactive)
same,normalized growth,"locus YBR279W, strain paf1, stronger effect = lower value",0.979 (inactive)
same,normalized growth,"locus YCL011C, strain gbp2, stronger effect = lower value",0.933 (inactive)
same,normalized growth,"locus YCL016C, strain dcc1, stronger effect = lower value",0.973 (inactive)
same,normalized growth,"locus YCL029C, strain bik1, stronger effect = lower value",0.912 (inactive)
same,normalized growth,"locus YCL061C, strain MRC1, stronger effect = lower value",0.925 (inactive)
same,normalized growth,"locus YCL069W, strain vba3, stronger effect = lower value",0.95 (inactive)
same,normalized growth,"locus YCR088W, strain abp1, stronger effect = lower value",0.933 (inactive)
same,normalized growth,"locus YDL005C, strain med2, stronger effect = lower value",0.961 (inactive)
same,normalized growth,"locus YDL035C, strain GPR1, stronger effect = lower value",0.943 (inactive)
same,normalized growth,"locus YDL040C, strain nat1, stronger effect = lower value",0.965 (inactive)
same,normalized growth,"locus YDL074C, strain BRE1, stronger effect = lower value",0.617 (active)
same,normalized growth,"locus YDL101C, strain DUN1, stronger effect = lower value",0.943 (inactive)
same,normalized growth,"locus YDL134C, strain PPH21, stronger effect = lower value",0.8 (active)
same,normalized growth,"locus YDL185W, strain tfp1, stronger effect = lower value",0.988 (inactive)
same,normalized growth,"locus YDL192W, strain arf1, stronger effect = lower value",0.898 (active)
same,normalized growth,"locus YDR001C, strain nth1, stronger effect = lower value",0.935 (inactive)
same,normalized growth,"locus YDR069C, strain doa4, stronger effect = lower value",0.996 (inactive)
same,normalized growth,"locus YDR101C, strain arx1, stronger effect = lower value",0.968 (inactive)
same,normalized growth,"locus YDR137W, strain rgp1, stronger effect = lower value",0.825 (active)
same,normalized growth,"locus YDR150W, strain NUM1, stronger effect = lower value",0.959 (inactive)
same,normalized growth,"locus YDR159W, strain sac3, stronger effect = lower value",1 (inactive)
same,normalized growth,"locus YDR162C, strain NBP2, stronger effect = lower value",0.81 (active)
same,normalized growth,"locus YDR195W, strain ref2",1.01 (inactive)
same,normalized growth,"locus YDR297W, strain sur2, stronger effect = lower value",0.966 (inactive)
same,normalized growth,"locus YDR318W, strain mcm21, stronger effect = lower value",0.886 (active)
same,normalized growth,"locus YDR334W, strain swr1, stronger effect = lower value",0.956 (inactive)
same,normalized growth,"locus YDR335W, strain msn5, stronger effect = lower value",0.973 (inactive)
same,normalized growth,"locus YDR388W, stronger effect = lower value",0.99 (inactive)
same,normalized growth,"locus YDR392W, strain spt3, stronger effect = lower value",0.542 (active)
same,normalized growth,"locus YDR502C, strain sam2, stronger effect = lower value",0.913 (active)
same,normalized growth,"locus YEL003W, strain gim4, stronger effect = lower value",0.936 (inactive)
same,normalized growth,"locus YEL037C, strain rad23, stronger effect = lower value",0.941 (inactive)
same,normalized growth,"locus YEL061C, strain CIN8 (second series), stronger effect = lower value",0.939 (inactive)
same,normalized growth,"locus YEL061C, strain CIN8, stronger effect = lower value",0.772 (active)
same,normalized growth,"locus YER015W, strain faa2, stronger effect = lower value",0.961 (inactive)
same,normalized growth,"locus YER016W, strain bim1, stronger effect = lower value",0.976 (inactive)
same,normalized growth,"locus YER110C, stronger effect = lower value",0.943 (inactive)
same,normalized growth,"locus YER111C, strain swi4, stronger effect = lower value",0.946 (inactive)
same,normalized growth,"locus YER155C, strain BEM2 (second series), stronger effect = lower value",0.807 (active)
same,normalized growth,"locus YER155C, strain BEM2, stronger effect = lower value",0.846 (active)
same,normalized growth,"locus YER167W, strain BCK2, stronger effect = lower value",0.781 (active)
same,normalized growth,"locus YFR010W, strain ubp6, stronger effect = lower value",0.952 (inactive)
same,normalized growth,"locus YGL078C, strain dbp3, stronger effect = lower value",0.962 (inactive)
same,normalized growth,"locus YGL086W, strain mad1, stronger effect = lower value",0.867 (active)
same,normalized growth,"locus YGL167C, strain pmr1, stronger effect = lower value",0.967 (inactive)
same,normalized growth,"locus YGL173C, strain kem1, stronger effect = lower value",0.971 (inactive)
same,normalized growth,"locus YGL227W, strain vid30, stronger effect = lower value",0.945 (inactive)
same,normalized growth,"locus YGL240W, strain doc1, stronger effect = lower value",0.953 (inactive)
same,normalized growth,"locus YGL248W, strain PDE1, stronger effect = lower value",0.754 (active)
same,normalized growth,"locus YGL253W, strain hxk2, stronger effect = lower value",0.987 (inactive)
same,normalized growth,"locus YGR078C, strain PAC10, stronger effect = lower value",0.718 (active)
same,normalized growth,"locus YGR135W, strain pre9, stronger effect = lower value",0.953 (inactive)
same,normalized growth,"locus YGR252W, strain gcn5, stronger effect = lower value",0.916 (inactive)
same,normalized growth,"locus YHR013C, strain ard1, stronger effect = lower value",1.02 (inactive)
same,normalized growth,"locus YHR027C, strain rpn1, stronger effect = lower value",0.994 (inactive)
same,normalized growth,"locus YHR030C, strain SLT2, stronger effect = lower value",0.661 (active) and 0.918 (inactive)
same,normalized growth,"locus YHR079C, strain IRE1 (second series), stronger effect = lower value",0.959 (inactive)
same,normalized growth,"locus YHR079C, strain IRE1, stronger effect = lower value",0.927 (inactive)
same,normalized growth,"locus YHR094C, strain hxt1, stronger effect = lower value",0.971 (inactive)
same,normalized growth,"locus YHR129C, strain ARP1, stronger effect = lower value",0.798 (active)
same,normalized growth,"locus YHR142W, strain chs7, stronger effect = lower value",0.867 (active)
same,normalized growth,"locus YHR200W, strain rpn10, stronger effect = lower value",0.957 (inactive)
same,normalized growth,"locus YIL066C, strain RNR3, stronger effect = lower value",0.601 (active)
same,normalized growth,"locus YIL073C, strain SPO22, stronger effect = lower value",0.844 (inactive)
same,normalized growth,"locus YIL125W, strain kgd1, stronger effect = lower value",0.954 (inactive)
same,normalized growth,"locus YIR030C, strain dcg1, stronger effect = lower value",0.965 (inactive)
same,normalized growth,"locus YJL092W, strain hpr5, stronger effect = lower value",0.941 (inactive)
same,normalized growth,"locus YJL095W, strain BCK1 (second series), stronger effect = lower value",0.97 (inactive)
same,normalized growth,"locus YJL095W, strain BCK1, stronger effect = lower value",0.646 (active) and 0.956 (inactive)
same,normalized growth,"locus YJL115W, strain asf1, stronger effect = lower value",0.956 (inactive)
same,normalized growth,"locus YJL129C, strain trk1, stronger effect = lower value",0.856 (active)
same,normalized growth,"locus YJL134W, strain LCB3, stronger effect = lower value",0.975 (inactive)
same,normalized growth,"locus YJL154C, strain vps35, stronger effect = lower value",0.95 (inactive)
same,normalized growth,"locus YJL164C, strain tpk1, stronger effect = lower value",0.953 (inactive)
same,normalized growth,"locus YJL166W, strain qcr8, stronger effect = lower value",0.987 (inactive)
same,normalized growth,"locus YJL168C, strain set2, stronger effect = lower value",0.989 (inactive)
same,normalized growth,"locus YJL187C, strain SWE1 (second series), stronger effect = lower value",0.86 (active)
